Screening data as filed in PubChem BioAssay.
Wnt bcat act = activates Wnt/beta-catenin signaling in a reporter cell assay; activator, plate reader; activation, % at 9.35 µM; hit rate 1.2% among 300,000; AID 743398; in the data active = activation above about 30%, passing the limit was not always enough; inconclusive = no clear call, values can overlap the other calls
CFTR F508del cor = correctors of CFTR F508del function in bronchial epithelial cells; activity (quench increase), % at 7.58 µM; CFBE cells, YFP halide quenching; stimulated with forskolin plus potentiator P3; % fluorescence drop versus neutral controls; AID 720511; hit rate 0.36% among 350,000;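 active = mean added fluorescence quench of at least 8% versus neutral control, with both replicates also reaching 8%; inconclusive = only one of the mean or replicate conditions met; inactive = mean below 8% and not both replicates reaching 8%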;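 also: cells transiently co-express mutant CFTR-F508del with the halide-sensitive YFP; corrector assay measuring rescue of mutant channel to the surface after 24 h compound exposure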
MITF TRPM1 HTS = activators of MITF-driven TRPM1 promoter activity in SK-MEL-5 cells | AID 588334 | hit rate 0.75% among 300,000 | activation, % at 12.5 µM | SK-MEL-5 TRPM1-promoter luciferase, 24 h; % of positive control, neutral wells = 0;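 active = mean activation of at least 80% with every replicate also reaching 80%; inconclusive = mean reaches 80% but some replicate falls short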
GSIS activator = GLuc luminescence reporter in INS-1E cells, primary screen for activators of glucose-dependent secretion of insulin. INS-1E GLuc reporter insulin secretion, 2-3 h. activation, % at 16.6 µM. hit rate 0.61% among 370,000. AID 743287;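 active = lowest replicate activation of at least 40%, so every replicate reaches that level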
HIV Env fusion = blocks HIV Env-driven cell-cell fusion | HeLa-JRFL Env/CEM21 cell fusion, luciferase | inhibition, % at 12.3 µM | hit rate 1.1% among 360,000 | AID 651610;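 active = mean replicate inhibition score of at least 50 and every replicate individually at or above 50; inconclusive = only one of the two criteria met; inactive = mean below 50 and not all replicates reaching 50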
Large screens that a line does not name were inactive; [ ] = another dose, or the depositor's remark. The list is not random: actives were taken first. Their share in the collection is about 2.7%.

C[C@H](CO)N1C[C@H](C)[C@H](CN(C)Cc2cccc(F)c2)OCc2ccccc2-c2c(n(C)c3ccccc23)C1=O	none (no result: Wnt bcat act, MITF TRPM1 HTS, HIV Env fusion)
Cc1ccc(OCC(=O)Nc2cccnc2Cl)cc1C	MITF TRPM1 HTS 87.2
O=C(C[C@@H]1CC[C@H]2[C@@H](COC[C@@H](O)CN2S(=O)(=O)c2ccc(F)cc2)O1)N[C@H]1CCN(Cc2ccccc2)C1	none (no result: Wnt bcat act, MITF TRPM1 HTS, HIV Env fusion)
Cc1cc(C)n(-c2ccc(C(=O)Nc3cccc(S(=O)(=O)N(C)C)c3)cc2)n1	none (no result: CFTR F508del cor)
Cc1cccnc1NC(=S)NC(=O)c1cccs1	Wnt bcat act 34 (no result: HIV Env fusion)
C=CCNC(=O)C1CCC(CNc2nc(=S)[nH]c3ccccc23)CC1 (stereo not drawn)	none (no result: GSIS activator)
C[C@H]1CCCCO[C@@H](CN(C)C(=O)Nc2ccc(C(F)(F)F)cc2)[C@@H](C)CN([C@@H](C)CO)C(=O)c2cc(NS(=O)(=O)c3ccc(F)cc3)ccc2O1	HIV Env fusion 61.3[16.7 µM] (no result: Wnt bcat act, MITF TRPM1 HTS)
COc1ccc(CN(C)C[C@H]2Oc3ccc(NC(=O)Nc4c(C)noc4C)cc3C(=O)N([C@H](C)CO)C[C@H]2C)cc1	none (no result: Wnt bcat act, MITF TRPM1 HTS)
C[C@H]1CN([C@@H](C)CO)C(=O)Cc2cc(NS(=O)(=O)c3ccc(F)cc3)ccc2O[C@@H]1CN(C)C	none (no result: Wnt bcat act, MITF TRPM1 HTS)
COc1ccc(C2Nc3ccccc3C(=O)N2c2ccc(C)cc2)cc1Cn1nnc2ccccc21 (stereo not drawn)	MITF TRPM1 HTS 98 (no result: HIV Env fusion)
C=CCN1C(=O)CSc2ccc(C(=O)OCC)cc21	GSIS activator 68.6 (no result: Wnt bcat act, CFTR F508del cor)
Cc1ccc2cc3c(N)c(C(=O)N4CCOCC4)sc3nc2c1	Wnt bcat act 59 (no result: CFTR F508del cor)
Cc1cc(C)cc(NC(=O)Nc2ccc3c(c2)C(=O)N(C)[C@@H]2CC[C@@H](CC(=O)O)O[C@@H]2CO3)c1	none (no result: Wnt bcat act, MITF TRPM1 HTS)
Cc1noc(C)c1S(=O)(=O)Nc1ccc2c(c1)CC(=O)N([C@@H](C)CO)C[C@@H](C)[C@H](CN(C)Cc1ccc(Cl)c(Cl)c1)O2	HIV Env fusion 85[16.7 µM] (no result: Wnt bcat act, MITF TRPM1 HTS)
Cc1ccc(S(=O)(=O)N2CCCCC2CCNC(=O)C(=O)NCc2ccccc2)cc1 (stereo not drawn)	CFTR F508del cor 9.8 (no result: HIV Env fusion)
COc1ccc(Cl)cc1C(=O)NNC(=S)NC(=O)c1cc(-c2ccccc2)nc2ccccc12	HIV Env fusion 73 (no result: Wnt bcat act, CFTR F508del cor, GSIS activator)
CCNC(=O)CSc1nnc(CN2CCCCCC2=O)n1-c1ccccn1	none
Cc1c(O)cnc2nn(-c3ccccc3)c(=N)n12	GSIS activator 42 (no result: Wnt bcat act, MITF TRPM1 HTS)
Cc1cc(NC(=O)c2ccccc2)ncc1NC(=O)c1ccco1	Wnt bcat act 37.5 (no result: CFTR F508del cor, GSIS activator)
Cn1c(=O)c2c(ncn2CC(=O)N/N=C/C(Br)=C/c2ccccc2)n(C)c1=O	none (no result: Wnt bcat act, CFTR F508del cor)
O=C(C[C@@H]1C[C@H]2c3cc(NC(=O)Nc4ccccc4F)ccc3O[C@H]2[C@@H](CO)O1)NCC1CC1	none (no result: Wnt bcat act, MITF TRPM1 HTS)
CCCOc1ncnc2c1[nH]c1ccc(OC)cc12	Wnt bcat act 52 (no result: MITF TRPM1 HTS)
Cn1cnc(S(=O)(=O)N[C@H]2CC[C@H](CC(=O)Nc3ccccc3)O[C@@H]2CO)c1	none (no result: Wnt bcat act, MITF TRPM1 HTS)
Cc1[nH]n(-c2ccccc2)c(=O)c1N=Nc1ccc(C(=O)O)cc1	none
COc1ccc2sc(NCc3ccccc3)nc2c1	Wnt bcat act 33, MITF TRPM1 HTS 111
COc1cc(C(=O)O[C@H]2C/C(C)=C/CC[C@]3(C)O[C@@H]3C(O)C2C(C)C)cc(OC)c1OC (stereo partly drawn)	none
O=C(NC1CC1)c1sc2cc(F)ccc2c1Cl	none (no result: HIV Env fusion)
O=C(C[C@@H]1CC[C@H]2[C@@H](COC[C@@H](O)CN2Cc2cccc(-c3ccncc3)c2)O1)N1CCOCC1	none (no result: Wnt bcat act, MITF TRPM1 HTS)
O=C(Nc1ccc2c(c1)[C@H]1C[C@@H](CC(=O)N3CCc4ccccc4C3)O[C@H](CO)[C@H]1O2)C1CCOCC1	none (no result: Wnt bcat act, MITF TRPM1 HTS)
CC[C@@]12C(=O)N(c3cccc(Br)c3)C(=O)N1[C@H](c1ccc(OC)cc1)[C@@H]1C(=O)N(C(C)(C)C)C(=O)[C@@H]12	HIV Env fusion 96
N=c1c2c(n(Cc3ccc(Br)cc3)c3c1CCC3)CCCC2	HIV Env fusion 69.9
CCOc1ccc(NC(=S)NC(=O)c2ccco2)cc1	MITF TRPM1 HTS 89
COc1cccc(C(=O)c2c[nH]c(C(=O)NCCCN3CCOCC3)c2)c1	CFTR F508del cor 15
COc1ccc(-c2cc(-c3cc(C)ccc3O)[nH]n2)cc1	none
Cc1nn(Cc2ccc([N+](=O)[O-])cc2)c(=O)n1N(C)c1ncc(C(F)(F)F)cc1Cl	HIV Env fusion 63 (no result: CFTR F508del cor, GSIS activator)
CC(Sc1nc2ccccc2c(=O)n1C)C(=O)N(C)C1CCCCC1 (stereo not drawn)	HIV Env fusion 62.1
CCCNC(=O)[C@@H]1[C@@H](CO)[C@@H]2Cn3c(ccc(-c4cncnc4)c3=O)[C@H]1N2C(=O)Nc1ccccc1	none (no result: Wnt bcat act, CFTR F508del cor, MITF TRPM1 HTS)
